“And” between values parts separate entries of the source, which are not always exact repeats. Equal values may be shown once. Results filed as inconclusive are left out. A structure can be active in one record and inactive in another. The source made the active and inactive calls. Unless noted, calls follow the shape of the dose curve; as a rule, active = well fitted curve in the direction sought with a large enough effect in the repeat runs; inconclusive = weak or mixed curves; inactive = no such curve, though single readings can be large; an effect the other way counts as inactive or inconclusive.
Experiments:
[1] = qHTS assay to identify small molecule agonists of the hypoxia (HIF-1) signaling pathway - cell viability counter screen (AID 1224844; calls by dose curve; also: nearly all actives have a fitted effect of over 50% in size; also: potency is read from the fitted curve at half-maximal effect)
Summary of the method: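 ME-180 HRE-bla cells, 2,000/well, 0.5% dialyzed FBS; 5 hr settle, 17 hr compound at 37C/5% CO2; CCF4-AM reporter read first, then CellTiter-Glo luminescence after 30 min RT.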

[2] = qHTS assay to identify small molecule agonists of H2AX (AID 1224845; active = well fitted activation curve with a large enough effect in the signal ratio in the repeat runs, not every such curve was filed as active; the % refers to the signal ratio)
Summary of the method: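 Wild-type CHO-K1 cells plated overnight, then exposed 3 hr at 37C to compounds at 15 concentrations (0.76% DMSO). Lysed, then HTRF anti-pH2AX(S139)-cryptate/anti-H2AX-d2 detection after 24 hr at room temperature; emissions 665 and 620 nm.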

[3] = qHTS assay to identify small molecule agonists of H2AX - cell viability counter screen (AID 1224847; calls by dose curve; also: nearly all actives have a fitted effect of over 30% in size; also: potency is read from the fitted curve at half-maximal effect)
Summary of the method: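 We seed wild-type CHO-K1 cells overnight, treat them for 3 hr at 37C with compounds in 15-concentration series, and quantify remaining viability by CellTiter-Glo luminescence.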

[4] = qHTS RealTime-Glo MT Cell Viability Assay in HepG2 cells - 24 hour (AID 1224867); also: nearly all actives have a fitted effect of over 50% in size; also: potency is read from the fitted curve at half-maximal effect
Summary of the method: (§1)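 Viability was tracked continuously by NanoLuc luminescence from prosubstrate reduced by living HepG2 cells, at successive time points over 40 h of compound exposure. Cells with reagent were preincubated 5 h at 37 °C before compound addition.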

[5] = A CellTox Green Cytotoxicity Assay to monitor cytotoxicity in HEK293 cells - 0 hour (AID 1224869); also: nearly all actives have a fitted effect of over 50% in size; also: potency is read from the fitted curve at half-maximal effect
Summary of the method: (§2)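 Nonlytic real-time cytotoxicity: HEK293 + CellTox Green reagent plated, 5 h preincubation, pintool compound addition (23 nL in DMSO), 37 C for 40 h, fluorescence measured at successive time points.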

[6] = qHTS RealTime-Glo MT Cell Viability Assay in HepG2 cells - 40 hour (AID 1224870); also: nearly all actives have a fitted effect of over 50% in size; also: potency is read from the fitted curve at half-maximal effect
Summary of the method: (§3)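 HepG2 cells mixed with RealTime-Glo MT reagents (NanoLuc plus cell-permeant prosubstrate) were seeded at 600 cells/well, incubated 5 h at 37 C/5% CO2, then pinned with compounds in DMSO; nonlytic luminescence tracked viability during 40 h treatment.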

[7] = A CellTox Green Cytotoxicity Assay to monitor cytotoxicity in HEK293 cells - 40 hour (AID 1224871); also: nearly all actives have a fitted effect of over 45% in size; also: potency is read from the fitted curve at half-maximal effect
Summary of the method: as §2

[8] = qHTS RealTime-Glo MT Cell Viability Assay in HEK293 cells - 16 hour (AID 1224872); also: nearly all actives have a fitted effect of over 50% in size; also: potency is read from the fitted curve at half-maximal effect
Summary of the method: (§4)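 Viability tracked continuously by luminescence as live cells reduce a prosubstrate for NanoLuc; HEK293 cells preincubated 5 h, compound-treated at 37 C, and read at 0, 8, 16, 24, 32 and 40 h.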

[9] = qHTS RealTime-Glo MT Cell Viability Assay in HepG2 cells - 8 hour (AID 1224873); also: nearly all actives have a fitted effect of over 55% in size; also: potency is read from the fitted curve at half-maximal effect
Summary of the method: as §3

[10] = qHTS RealTime-Glo MT Cell Viability Assay in HEK293 cells - 40 hour (AID 1224874); details: RealTime-Glo luminescence; max response: stronger effect = lower value; also: nearly all actives have a fitted effect of over 50% in size; also: potency is read from the fitted curve at half-maximal effect
Summary of the method: (§5)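 Cells were seeded together with NanoLuc luciferase and a prosubstrate that viable cells reduce to a luciferase substrate. After a 5 h incubation at 37 C/5% CO2, compounds were added and luminescence was measured repeatedly during 40 h of treatment.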

[11] = A CellTox Green Cytotoxicity Assay to monitor cytotoxicity in HEK293 cells - 24 hour (AID 1224875); also: nearly all actives have a fitted effect of over 45% in size; also: potency is read from the fitted curve at half-maximal effect
Summary of the method: as §2

[12] = A CellTox Green Cytotoxicity Assay to monitor cytotoxicity in HepG2 cells - 16 hour (AID 1224876); also: nearly all actives have a fitted effect of over 45% in size; also: potency is read from the fitted curve at half-maximal effect
Summary of the method: (§6)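 Read-out is fluorescence of a cyanine dye excluded from live cells that stains DNA of dead HepG2 cells, with signal proportional to cytotoxicity. Plates were read at 0, 8, 16, 24, 32 and 40 h after compound addition.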

[13] = qHTS RealTime-Glo MT Cell Viability Assay in HepG2 cells - 32 hour (AID 1224877); also: nearly all actives have a fitted effect of over 55% in size; also: potency is read from the fitted curve at half-maximal effect
Summary of the method: as §1

[14] = A CellTox Green Cytotoxicity Assay to monitor cytotoxicity in HepG2 cells - 24 hour (AID 1224878); also: nearly all actives have a fitted effect of over 45% in size; also: potency is read from the fitted curve at half-maximal effect
Summary of the method: as §6

[15] = A CellTox Green Cytotoxicity Assay to monitor cytotoxicity in HepG2 cells - 40 hour (AID 1224879); also: nearly all actives have a fitted effect of over 40% in size; also: potency is read from the fitted curve at half-maximal effect
Summary of the method: as §6

[16] = qHTS RealTime-Glo MT Cell Viability Assay in HEK293 cells - 0 hour (AID 1224880)
Summary of the method: as §5

[17] = qHTS RealTime-Glo MT Cell Viability Assay in HEK293 cells - 32 hour (AID 1224868); also: nearly all actives have a fitted effect of over 50% in size; also: potency is read from the fitted curve at half-maximal effect
Summary of the method: as §4

[18] = qHTS assay to identify small molecule antagonists of the estrogen related receptor (ERR) signaling pathway from Tox21 library (AID 1224848); also: nearly all actives have a fitted effect of over 50% in size; also: potency is read from the fitted curve at half-maximal effect
Summary of the method: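 Cells: ERR line, 2,000/well; 6 h preincubation 37 C/5% CO2. Cpd in DMSO via pin tool; 18 h, 37 C. ONE-Glo, 30 min RT, luminescence.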

[19] = qHTS assay to identify small molecule agonists of the estrogen related receptor (ERR) signaling pathway from Tox21 library (AID 1224849; calls by dose curve; also: nearly all actives have a fitted effect of over 15% in size); details: ERR reporter cell line, ONE-Glo luciferase, 18 h
Summary of the method: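 ERR cells, 6 h pre-incubation 37 C/5% CO2; cpd in DMSO pinned; 18 h 37 C; ONE-Glo added, 30 min RT; luminescence read. Agonist mode, qHTS.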
% is scaled to controls: 0 for no effect and ±100 for the full control effect.

C=C[C@@]1(C)CC(=O)[C@]2(O)[C@@]3(C)[C@@H](O)CCC(C)(C)[C@@H]3[C@H](O)[C@H](OC(C)=O)[C@@]2(C)O1
inactive: Potency [2] | Potency [3] | Potency [4] | Potency [5] | Potency [6] | Potency [7] | Potency [8] | Potency [9] | max response [10] -11.8% | Potency [11] | Potency [12] | Potency [13] | Potency [14] | Potency [15] | Potency [16]
active: Potency [1] 38.9 µM

O=C(O)COCCN1CCN(C(c2ccccc2)c2ccc(Cl)cc2)CC1 (configuration not stated)
inactive: Potency [1] | Potency [3] | Potency [4] | Potency [17] | Potency [5] | Potency [6] | Potency [7] | Potency [8] | Potency [9] | max response [10] 5.07% and 2.04% | Potency [11] | Potency [12] | Potency [13] | Potency [14] | Potency [15] | Potency [16]

CCCCCCCCCCC(CO)CCCCCCCC (configuration not stated)
inactive: Potency [1] | Potency [2] | Potency [3] | Potency [4] | Potency [17] | Potency [5] | Potency [6] | Potency [7] | Potency [8] | max response [10] 5.36% and 2.58% | Potency [11] | Potency [12] | Potency [13] | Potency [15]

C[N+](C)(C)CCO
inactive: Potency [1] | Potency [2] | Potency [3] | Potency [4] | Potency [17] | Potency [5] | Potency [6] | Potency [7] | Potency [8] | max response [10] 15.9% and 6.06% | Potency [11] | Potency [12] | Potency [13] | Potency [15] | Potency [16]

CN(C)CCCN1c2ccccc2Sc2ccc(Cl)cc21
inactive: activity change, positive = activation ([19]; at 42.5 µM (top of the series)) -35.5% | activity change, positive = activation ([19]; at 92.4 µM (top of the series)) -80.4% | Potency [5]
active: Potency [1] 49 µM | Potency [3] 55.2 µM | Potency [18] 54.5 µM | Potency [4] 43.6 µM and 23.9 µM | Potency [6] 30.9 µM and 23.9 µM | Potency [7] 43.6 µM | Potency [8] 30.9 µM and 21.3 µM | Potency [9] 54.9 µM | Potency [10] 21.9 µM and 21.3 µM | Potency [11] 49 µM | Potency [12] 49 µM and 21.3 µM | Potency [13] 34.7 µM and 23.9 µM | Potency [14] 38.9 µM and 21.3 µM | Potency [15] 24.5 µM and 21.3 µM

C=C[C@H]1CN2CC[C@H]1C[C@@H]2[C@@H](O)c1ccnc2ccc(OC)cc12
active: Potency [17] 48.2 µM | Potency [8] 42.9 µM | Potency [10] 48.2 µM
inactive: Potency [1] | Potency [2] | Potency [3] | Potency [4] | Potency [5] | Potency [6] | Potency [7] | Potency [11] | Potency [12] | Potency [13] | Potency [14] | Potency [15] | Potency [16]

c1ccc2cc3ccccc3cc2c1
inactive: Potency [1] | Potency [3] | Potency [18] | Potency [4] | Potency [5] | Potency [6] | Potency [7] | Potency [8] | max response [10] 1.77% and 23.2% | Potency [11] | Potency [12] | Potency [13] | Potency [14] | Potency [15] | Potency [16]
6.4% (inactive) and 19.8% (active): activity change, positive = activation ([19]; at 92.4 µM (top of the series))

O=C(O)CCCC(=O)O
inactive: Potency [1] | Potency [2] | Potency [3] | Potency [4] | Potency [17] | Potency [5] | Potency [6] | Potency [7] | Potency [8] | Potency [9] | max response [10] -2.98% and 4.62% | Potency [11] | Potency [12] | Potency [13] | Potency [15] | Potency [16]

Nc1ccc(N)c(Cl)c1
inactive and 49 µM (active): Potency [9]
inactive and 27.5 µM (active): Potency [12]
inactive and 43.6 µM (active): Potency [15]
inactive and 38.9 µM (active): Potency [5] | Potency [7]
inactive: Potency [1] | activity change, positive = activation ([19]; at 92.4 µM (top of the series)) -59.7% and -39% | Potency [4] | Potency [17] | Potency [6] | max response [10] -27.4% and -12.8% | Potency [13] | Potency [16]
active: Potency [18] 68.5 µM and 54.5 µM | Potency [8] 48.9 µM

CCc1cccc2c3c([nH]c12)C(CC)(CC(=O)O)OCC3 (configuration not stated)
inactive: Potency [1] | Potency [2] | Potency [3] | Potency [4] | Potency [17] | Potency [5] | Potency [6] | Potency [7] | Potency [8] | Potency [9] | max response [10] 0.853% and 0.265% | Potency [11] | Potency [12] | Potency [13] | Potency [14] | Potency [15] | Potency [16]

C=CC(C)(O)CCC=C(C)C (configuration not stated)
inactive: Potency [1] | Potency [2] | Potency [3] | Potency [4] | Potency [17] | Potency [5] | Potency [6] | Potency [7] | Potency [8] | max response [10] 3.03% and 9.35% | Potency [11] | Potency [12] | Potency [13] | Potency [14] | Potency [15] | Potency [16]

CC/C(=C(/CC)c1ccc(O)cc1)c1ccc(O)cc1
active: Potency [8] 15.4 µM and 30.9 µM | Potency [10] 12.2 µM and 27.5 µM and 19 µM
112 µM (active) and inactive: Potency [3]
inactive: Potency [1] | Potency [2] | Potency [4] | Potency [5] | Potency [6] | Potency [7] | Potency [11] | Potency [12] | Potency [13] | Potency [15]

From PubChem BioAssay (Tox21)
